# According to PubChem BioAssay AID588335 (The Scripps Research Institute Molecular Screening Center, 2011):
# Hit rate of the full screen: of about 360,000 compounds, about 4,500 (1.2%) were called active. The full list was thinned out, with actives kept by preference. A number with no mark means an inactive call. No stated cut-off is given here; in the data, active means inhibition above about 30%; inactive means the rest.
# Assay: inhibition of GDH and TPI enzymes – biochemical, absorbance, full deck, artefact control for M. tuberculosis FBA inhibitor project, primary screen (AID 588335);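 further: 0% = DMSO wells and 100% = wells lacking the enzyme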
# Conditions: GDH-TPI coupled enzyme counterscreen, NADH absorbance; at 4.8 µM; hits give high values
row,SMILES,inhibition
1,COc1ccc(S(=O)(=O)N(C)CC(=O)Nc2ccc3c(c2)OCCO3)cc1OC,5.05%
2,COc1cc(/C=C/C(=O)Nc2ccc(OC)c(S(=O)(=O)N3CCOCC3)c2)ccc1OCC#N,34.9% (active)
3,COc1cc(OC)cc(C(=O)Nc2ccc(-c3nc4ccccc4o3)c(O)c2)c1,31.5% (active)
4,COc1ccc(-c2noc(C(C)NS(=O)(=O)c3ccc(NC(C)=O)cc3)n2)cc1 (stereo not given),-8.81%
5,CC1(C(=O)Nc2cccc(Oc3ccccc3)c2)CCN1Cc1ccccc1Cl (stereo not given),11.5%
6,COc1ccc(-c2cc(=O)c3c(O)cc(O[C@@H]4O[C@H](CO[C@@H]5O[C@@H](C)[C@H](O)[C@@H](O)[C@H]5O)[C@@H](O)[C@H](O)[C@H]4O)cc3o2)cc1O,37.8% (active)
7,CCOC(=O)C(Sc1ncc(C#N)c(N)n1)C(C)C (stereo not given),5.66%
8,CCOc1cc(C)ccc1OCc1nnc(SCC(=O)Nc2cccc(C(=O)O)c2)n1-c1ccccc1,5.71%
9,NCCCCCC(=O)N/N=C/c1ccc2nccnc2c1,26.5%
10,COCCCN(C(=S)Nc1c(C)cc(C)cc1C)C(C)c1ccncc1 (stereo not given),-1.1%
11,Cc1[nH]c(=O)c(C(=O)/C=C/c2ccccc2)c2c1CCCC2,12.9%
12,CCCCOc1ccc(Cl)cc1CSc1nncn1N,-8.67%
13,CC(C)C(=O)N1CC(=O)Nc2ccc(F)cc2C1c1ccc(F)cc1 (stereo not given),2.76%
14,Cc1ccc(C(=O)N/C(=C/C=C/c2ccccc2)C(=O)NCc2ccco2)cc1,48.9% (active)
15,CCOc1ccc(NC(=S)NC(=O)/C=C/c2ccc(OC)cc2)c([N+](=O)[O-])c1,11.6%
16,Nc1nc(O)c(CC(=O)O)s1,5.96%
17,C/C(=N\NC(=O)C(N)=O)c1ccc2c(c1)OCCO2,0.63%
18,O=C(CSc1nnc(-c2cccnc2)n1Cc1ccco1)c1ccc(Cl)c(Cl)c1,-5.03%
19,N#CC1=C(N)N(c2ccc(F)cc2)C(=O)C1,4.15%
20,O=C(NCc1cccnc1)c1cccnc1Sc1ccc(Cl)cc1,-0.62%
21,O=C1N(Cc2ccc3c(c2)OCO3)c2ccccc2C1(O)c1c[nH]c2ccccc12 (stereo not given),7.18%
22,O=C(Cc1ccccc1)Nc1cccc(C(=O)N/N=C/c2ccco2)c1,12.2%
23,Cc1cc(-c2n[nH]c(=S)n2/N=C/C(Br)=C/c2ccccc2)n[nH]1,7.17%
24,COc1ccccc1CCNC(=O)CN1C(=O)NC2(CCCC2)C1=O,7.91%

row,SMILES,inhibition
1,O=C(CN1C(=O)NC2(CCCC2)C1=O)OCCOc1ccc(F)cc1,-5.15%
2,Fc1cc(Br)ccc1NC(=S)Nc1cccnc1,-0.63%
3,Cc1ccccc1/C=C\c1nc(O)c([N+](=O)[O-])c(=O)[nH]1,34.9% (active)
4,COc1c(O)cc2oc(-c3ccc(O)c(O)c3)cc(=O)c2c1O,22%
5,Cc1cc(=O)oc2c3c(cc(OCC(=O)N[C@H](C(=O)O)c4ccccc4)c12)OC(C)(C)CC3,31.4% (active)
6,CCOc1ncccc1C(=O)N(C)CC(=O)Nc1ccc(F)cc1,-5.34%
7,O=C(c1ccc(Cn2cc([N+](=O)[O-])cn2)o1)N1CCCC1,-17.2%
8,CC(C)=CC(=O)Nc1nnc(-c2ccc(F)cc2)s1,2.46%
9,O=C(NCc1cccnc1)c1cc(C2CCCCN2C(=O)CCc2ccccc2)on1 (stereo not given),1.83%
10,COc1ccc2sc(-c3ccc(N(C)C)cc3)c(-c3ccc4cc[nH]c4c3)c2c1,33.5% (active)
11,O=C1/C(=C/c2ccc3c(c2)OCO3)Oc2cc(OCC(=O)N3CC(O)C[C@H]3C(=O)O)ccc21 (stereo not given in full),28.4%
12,CCOc1cc(/C=C2\SC(N3CCCCC3)=NC2=O)ccc1O,24.1%
13,CCn1c(SCC(=O)NC2CC2)nnc1-c1ccccc1OC,-0.34%
14,COc1cccc(-n2c(SCC(=O)NC3CCCCC3)nc3n[nH]c(C)c3c2=N)c1,0.37%
15,COc1ccc(/C=C2\SC(=N)N(c3ccc(F)cc3)C2=O)cc1,4.31%
16,CC(C)NC(=O)C(c1ccc(F)cc1)N(C(=O)CCC(=O)Nc1ccccn1)c1ccccc1F (stereo not given),3.77%
17,COc1cccc(-c2sc3ccc(OC)cc3c2-c2ccc(OCCN3CCCCC3)cc2)c1,0.91%
18,CC1(C)Cc2ccccc2/C(=C/C(=O)c2ccccc2)N1,4.27%
19,O=C(CNC(=O)C1COc2ccccc2O1)N/N=C/c1cc(Br)c(O)c(Br)c1 (stereo not given),33.5% (active)
20,Nc1c(-c2ccc(F)cc2)cnn1C1CCS(=O)(=O)C1 (stereo not given),3.77%
21,COc1cc(/C=C/C(=O)OCC(=O)NCCCc2ccccc2)ccc1O,19.3%
22,CN(Cc1c(F)cccc1Cl)C(=O)COC(=O)Cn1cnc2ccccc2c1=O,7.14%
23,Cc1ccc(-n2c(SCC(=O)NCCC3=CCCCC3)nc3n[nH]c(C)c3c2=N)cc1Cl,-1.52%
24,O=C(O)CC(c1ccccc1F)N1Cc2ccccc2C1=O (stereo not given),-3.95%

row,SMILES,inhibition
1,COc1ccc(CN2CCCC(C(=O)N3CCCCC3)C2)cc1 (stereo not given),4.14%
2,C=CC(COCc1ccccc1)N(Cc1ccccc1)S(=O)(=O)c1ccccc1Br (stereo not given),9.24%
3,O=C(O)C1=CCCN(CCON=C(c2ccccc2)c2ccccc2)C1,-4.66%
4,O=C1CC(c2ccccc2)C(=O)N2C(=O)CC(c3ccccc3)C(=O)N12 (stereo not given),1.76%
5,COCCCn1c(SCc2cccc(OC)c2)nc2cc(OC)c(OC)cc2c1=N,-0.63%
6,CCCCCCCCn1c2c(c(=N)c3c1CCC3)CCCC2,-7.26%
7,COc1ccc(/C=N/N=C/c2c[nH]c(=O)c(C#N)c2Nc2ccccc2)cc1,50.2% (active)
8,COc1ccc(CNC(=O)C[C@H]2C[C@H](C(=O)N3CCOCC3)[C@@]3(CCC4CCCC4)c4[nH]c5ccc(Cl)cc5c4CCN3C2=O)cc1OC,-3.13%
9,CCC(C)(C)NC(=O)C(c1ccc(O)cc1)N(Cc1ccco1)C(=O)CCC(=O)Nc1ccccn1 (stereo not given),0%
10,CCOC(=O)N1CCN(C(=O)Cn2cnc3ccccc3c2=O)CC1,2.24%
11,CC(=CCOc1ccc2ccc(=O)oc2c1)C1=CC(=O)C(C)(C)O1,32.7% (active)
12,Cn1c(=O)[nH]c(=O)c2c1nc(NCCCn1ccnc1)n2Cc1cccc(Br)c1,33.2% (active)
13,NC(=O)Cn1nc([N+](=O)[O-])nc1Oc1ccc(Br)cc1,-2.44%
14,CCCN(C(=O)CSc1nnc(N)s1)c1c(N)n(Cc2ccccc2)c(=O)[nH]c1=O,2.63%
15,C[C@H]1Cn2cnc(C(=O)N[C@@H](Cc3c[nH]c4ccccc34)C(=O)OC(C)(C)C)c2C(=O)N1,7.22%
16,CCC1=C(OC(=O)N(CC)CC)N2C(=O)OC(=NCC3CC3)[C@]2(C)[C@H]2C1=CC[C@H]1C(=O)N(CC(=O)OC)C(=O)[C@H]12,9.36%
17,CC1CCN(C(=O)COC(=O)c2cc(=O)[nH]c3ccccc23)CC1,13.7%
18,Cc1cccc(S(=O)(=O)N2CN(CC3CCCO3)c3nc4ccccc4nc32)c1 (stereo not given),11.8%
19,Cc1csc(CN(C)C(=O)CC2C(=O)NCCN2CC(C)(C)C)n1 (stereo not given),-0.64%
20,Cc1c(O)c(C)c2c(c1O)C(=O)C[C@@H](c1ccccc1)O2,31% (active)
21,CCOC(=O)c1c(C)n(C)c2ccc(OC)c(NS(=O)(=O)CC)c12,2.65%
22,CC1(C)COC(c2cccn2Cc2ccccc2Cl)=N1,12.7%
23,O=C(N/N=C/c1c(O)n(C2CC2)c(=S)[nH]c1=O)c1ccccc1,25.8%
24,CCOC(=O)C(CC)Sc1ncnc2c1nnn2-c1ccc(F)cc1 (stereo not given),11.2%

row,SMILES,inhibition
1,O=C(Nc1nnc(S(=O)(=O)N2CCCCCC2)s1)c1cccc(Br)c1,16.8%
2,COCCn1cnnc1SCC(=O)Nc1cccc(S(=O)(=O)N2CCCCC2)c1,-5.42%
3,CC(C(=O)Nc1ccc(F)c(F)c1F)N1CCCCCC1 (stereo not given),-6.72%
4,CCN(CCn1cccn1)Cc1cn[nH]c1-c1ccc(OC)cc1F,0.63%
5,O=C1N/C(=N\N=C\c2ccco2)SC1Cc1ccc(F)cc1 (stereo not given),34.3% (active)
6,CCOc1ccc2ccccc2c1/C=N/NC(=O)c1c(C)cc(C)[nH]c1=O,11.8%
7,COc1cccc(C(=O)NC(=O)Nc2nc(C)cc(C(F)(F)F)n2)c1,-10%
8,COc1cc(C(=S)NC2CCCCC2)ccc1O,2.87%
9,O=C1CC(C(=O)O)NC(=S)N1 (stereo not given),-5.96%
10,O=C(CNc1cccc(S(=O)(=O)N2CCCCC2)c1)Nc1ccccc1F,5.6%
11,COc1ccccc1CNC(=O)COn1nnc2ccc(S(=O)(=O)N3CCOCC3)cc21,-5.57%
12,Cc1ccc(-c2nc3ccccc3[nH]c2=O)cc1,32.1% (active)
13,COc1ccc(CCNC2=CC(=O)CC(C)(C)C2)cc1,4.76%
14,CCn1c(SCC(=O)NCC2CCCO2)nc2ccccc21 (stereo not given),-11%
15,Cc1noc(C)c1COc1ccc2ccc(=O)oc2c1,6.47%
16,Cc1cc(=O)oc2c3c(cc(OCC(=O)NCc4ccccn4)c12)OC(C)(C)CC3,18.6%
17,O=C(ON=C1CCN(S(=O)(=O)c2ccccc2)CC1)c1ccc(Cl)cc1,4.57%
18,O=C(/C=C/c1ccco1)NC(=S)Nc1ccccc1Br,35.7% (active)
19,COc1ccc([C@H]2CC(=O)C=C(c3ccc(C)cc3)C2)cc1,13.4%
20,CC(Oc1ccc(F)cc1)C(=O)Nc1cc(S(=O)(=O)N2CCOCC2)ccc1N1CCN(C)CC1 (stereo not given),-7.32%
21,COC(=O)c1cc(S(=O)(=O)N2CCC(C(N)=O)CC2)oc1C,0.74%
22,CC(C)(C)C(=O)c1cnc(Nc2ccccc2)s1,35.6% (active)
23,Cc1c(C(=O)NCCN2C(=O)S/C(=C\c3cccs3)C2=O)cccc1[N+](=O)[O-],39.5% (active)
